Most compounds without a hit are left out; they make up all but 2.8% or so of the library.
EBV LMP1 NFkB: reduces LMP1-driven NF-kappaB luciferase signal | inhibition, % at 12.5 µM | AID 504558 | LMP1-induced NF-kappaB luciferase reporter cells, luminescence | 0.69% of 350,000 active; in the data active = inhibition above about 41%;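 also: 0% = neutral control wells and 100% = reference inhibitor control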
Peg3 promoter: inhibitors of Peg3 promoter. 1.7% of 360,000 active. HeLa PEG-Prom luciferase reporter, luminescence, overnight. inhibition, % at 20 µM. AID 588405;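 active = inhibition of at least 50% at 20 µM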
Shn3 3UTR inh: Schnurri-3 reporter inhibition in Clone20 osteoblasts; Clone20 osteoblast Shn3 3'UTR firefly luciferase, 24 h; inhibition, % at 12.5 µM; 0.52% of 360,000 active; AID 588674;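 active = mean inhibition of at least 75% with every replicate also reaching 75%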;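 also: 0% = median of neutral control wells and 100% = pilot-screen positive control compound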
HIF-2a block: inhibitors of HIF-2a; inhibition, % at 18.8 µM; 786-0 RCC cells HIF-2a reporter, luciferase luminescence, overnight; 0.72% of 360,000 active;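 active = inhibition of the luminescence signal of 40% or more relative to plate controls, in a single-dose primary screen at 18.75 µM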
TRPM1 prom inh: MITF TRPM1 promoter inhibition in SK-MEL-5 cells; inhibition, % at 12.5 µM; SK-MEL-5 TRPM1 promoter luciferase, 24 h; 0.83% of 330,000 active;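 active = mean inhibition across replicates of 60% or more, whatever share of single replicates reaches that level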
PAX8 inh HTS: lowers PAX8-driven luciferase in RMG-I cells | inhibition, % at 12.6 µM | 1.2% of 360,000 active | RMG-I TPO-luciferase reporter, SteadyGlo, 24 h;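 active = mean replicate inhibition at least 60% with every replicate also reaching 60%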;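 also: luciferase light reporting Pax8 driven TPO promoter activity; plate controls were median of neutral control wells for no effect and mitoxantrone controls for full effect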
An asterisk follows results filed as active; . = no result shown.

SMILES	EBV LMP1 NFkB	Peg3 promoter	Shn3 3UTR inh	HIF-2a block	TRPM1 prom inh	PAX8 inh HTS
Cc1ccc(S(=O)(=O)Nc2ccc3c(c2)CC(=O)N([C@H](C)CO)C[C@H](C)[C@H](CN(C)Cc2ccc(Oc4ccccc4)cc2)O3)cc1	.	.	.	.	.	-11
COCC(=O)N(C)C[C@H]1Oc2ncc(-c3ccccc3OC)cc2C(=O)N([C@@H](C)CO)C[C@H]1C	.	.	.	.	.	-8
CNC[C@@H]1OCCCC[C@@H](C)Oc2ccc(NC(=O)NC(C)C)cc2C(=O)N([C@@H](C)CO)C[C@H]1C	.	.	.	.	.	-13
CN(C)c1ncnc2sc(-c3ccccc3)cc12	6	-103	-17	-95	-24	-41
O=C1C=CC2(C=C1)O[C@H](Cc1ccccc1)[C@@H](Cc1ccccc1)O2	87*	108*	97*	92*	97*	121*
O=C(Cc1ccccc1)NCCS(=O)c1ccc(Cl)cc1 (centres undefined)	-3	4	92*	5	10	.
COCCCNc1cc(C)nc2ccccc12	2	18	-5	9	0	.
Nc1nc(CCl)nc(Nc2ccccc2)n1	-14	10	9	-49	-20	88*
O=C(CSc1cccc[n+]1[O-])Nc1cc(S(=O)(=O)N2CCOCC2)ccc1N1CCOCC1	-6	14	-40	6	-4	87*
N#C[C@@H]1[C@@H](c2ccc(-c3ccc(F)cc3)cc2)[C@@H](CO)N1S(=O)(=O)Cc1ccccc1	.	.	.	.	.	69*
C[C@@H]1CN([C@@H](C)CO)C(=O)Cc2cc(NS(=O)(=O)c3ccc(F)cc3)ccc2O[C@H]1CN(C)Cc1ccc(C(F)(F)F)cc1	.	.	.	.	.	90*
Cc1ccc(S(=O)(=O)Nc2ccc3c(c2)CC(=O)N([C@@H](C)CO)C[C@@H](C)[C@H](CN(C)S(=O)(=O)c2ccc(F)cc2)O3)cc1	.	.	.	.	.	3
CC(Oc1ccccc1)C(=O)NC1C(=O)N2C1SC(C)(C)C2C(=O)O (centres undefined)	9	-6	20	6	10	-3
C[C@@H](NC(=O)C[C@@H]1CC[C@@H]2[C@H](COC[C@H](O)CN2Cc2cc(F)ccc2F)O1)c1ccccc1	.	.	.	.	.	68*
COC(=O)c1ccc(N2CCC(c3cc(-c4ccc(OC)cc4)n[nH]3)CC2)c([N+](=O)[O-])c1	-10	9	62	27	5	-17
O=C(Nc1cccc(Cl)c1)c1ccccc1	-12	-310	-32	-256	-80	-136
C[C@H](CO)N1C[C@H](C)[C@H](CN(C)S(C)(=O)=O)Oc2ccc(NC(=O)C3CCCCC3)cc2C1=O	.	.	.	.	.	4
C[C@@H]1CCCCO[C@H](CN(C)Cc2ccc3c(c2)OCO3)[C@@H](C)CN([C@@H](C)CO)C(=O)c2cc(NC(=O)Nc3ccc(C(F)(F)F)cc3)ccc2O1	.	.	.	.	.	101*
O=C1C(=O)c2c(ccc3ccccc23)-c2ccccc21	59*	102*	96*	-106	98*	13
CCOc1cccc(/C=C/c2ccc3cccc(O)c3n2)c1O	-2	97*	-14	-243	-19	-70
COc1ccc(C2c3ccc(O)cc3Oc3ncn(CCN4CCOCC4)c(=N)c32)cc1OC (centres undefined)	-12	-3	2	10	-7	13
Cc1cc(C(=O)Nc2ccc3c(c2)C(=O)N(C)[C@H]2CC[C@@H](CC(=O)NCc4ccc(-c5ccccc5)cc4)O[C@@H]2CO3)no1	.	.	.	.	.	65*
CCN(C[C@H]1N[C@H](CO)[C@@H]1c1ccc(-c2cccc(F)c2)cc1)C(=O)CN(C)C	.	.	.	.	.	26
COc1ccc(S(=O)(=O)Nc2ccc3c(c2)C(=O)N([C@H](C)CO)C[C@@H](C)[C@H](CN(C)Cc2ccc(Cl)c(Cl)c2)OCCCC[C@H](C)O3)cc1	.	.	.	.	.	68*
C[C@@H]1CCCCO[C@H](CN(C)S(C)(=O)=O)[C@@H](C)CN([C@@H](C)CO)C(=O)c2cc(NC(=O)Nc3ccc(C(F)(F)F)cc3)ccc2O1	.	.	.	.	.	26

High-throughput results: PubChem, several laboratories
